PubChem BioAssay (Tox21)
Records with an inconclusive call do not appear. Calls of active or inactive are those of the source. Unless noted, calls come from the whole dose curve.

Experiments:
[1] = qHTS assay to identify small molecule agonists of the peroxisome proliferator-activated receptor delta (PPARd) signaling pathway - cell viability counter screen (AID 743211; active = well fitted curve in the direction sought with a large enough effect in the repeat runs; an effect the other way counts as inactive or inconclusive; note: nearly all actives have a fitted effect of over 55% in size)
Outline: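 Tox21 library compounds, delivered in DMSO, were incubated 17 h with PPARd-bla HEK293H cells; cytotoxicity was taken from CellTiter-Glo luminescence read 30 min after reagent addition.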

[2] = biological target: Peroxisome proliferator-activated receptor delta (Homo sapiens) (UniProt Q03181); assay: qHTS assay to identify small molecule agonists of the peroxisome proliferator-activated receptor delta (PPARd) signaling pathway (AID 743212)
Peroxisome proliferator-activated receptor delta (Homo sapiens), sequence (Q03181 whole entry, looked up): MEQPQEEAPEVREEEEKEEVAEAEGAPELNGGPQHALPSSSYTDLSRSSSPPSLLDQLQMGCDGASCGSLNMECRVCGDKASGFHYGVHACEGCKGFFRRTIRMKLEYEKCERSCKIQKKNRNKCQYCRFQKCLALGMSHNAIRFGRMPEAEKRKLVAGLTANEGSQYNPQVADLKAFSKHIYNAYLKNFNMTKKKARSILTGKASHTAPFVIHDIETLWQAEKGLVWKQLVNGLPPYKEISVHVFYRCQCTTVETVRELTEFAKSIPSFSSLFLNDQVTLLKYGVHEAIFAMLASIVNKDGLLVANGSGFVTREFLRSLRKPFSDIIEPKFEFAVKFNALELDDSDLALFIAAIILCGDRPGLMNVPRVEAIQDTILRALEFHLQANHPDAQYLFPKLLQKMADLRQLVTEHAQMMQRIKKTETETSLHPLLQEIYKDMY
Outline: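 Beta-lactamase reporter readout: a ratiometric FRET signal from the LiveBLAzer substrate after 2 h at room temperature. Compound exposure at 37 °C in PPARδ-bla HEK293H cells driven by an upstream activator sequence.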

[3] = qHTS assay to identify small molecule antagonists of the peroxisome proliferator-activated receptor delta (PPARd) signaling pathway - cell viability counter screen (AID 743213; active = well fitted curve in the direction sought with a large enough effect in the repeat runs; an effect the other way counts as inactive or inconclusive; note: nearly all actives have a fitted effect of over 50% in size; note: potency is the fitted concentration of half-maximal effect)
Outline: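 HEK293H cells with the PPARd UAS-bla reporter, co-treated 17 h at 37 C with compounds and L165041 (300 nM final), were lysed with CellTiter-Glo. Luminescence indicated viable cell content.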

[4] = biological target: Peroxisome proliferator-activated receptor delta (Homo sapiens) (UniProt Q03181); assay: qHTS assay to identify small molecule antagonists of the peroxisome proliferator-activated receptor delta (PPARd) signaling pathway (AID 743215; active = well fitted inhibition curve with a large enough effect in the signal ratio in the repeat runs, not every such curve was filed as active; the % refers to the signal ratio;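 note: cells stimulated with agonist L165041 at 300 nM final during compound exposure; series mostly up to about 62 µM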)
Outline: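 HEK293H GeneBLAzer PPARd UAS-bla reporter cells; cpd + L165041 300 nM final, 17 h 37 C; LiveBLAzer B/G FRET substrate 2 h RT; fluorescence intensity read-out. Antagonist mode.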

[5] = qHTS assay to identify small molecule agonists of the farnesoid-X-receptor (FXR) signaling pathway - cell viability counter screen (AID 743218; active = well fitted curve in the direction sought with a large enough effect in the repeat runs; an effect the other way counts as inactive or inconclusive; note: nearly all actives have a fitted effect of over 45% in size)
Outline: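 Luminescence from CellTiter-Glo, read after 30 min at RT, reports viability of GeneBLAzer FXR-UAS-bla HEK 293T cells treated 16 h with compounds in the wells used for the beta-lactamase reporter.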

[6] = biological target: Vitamin D3 receptor (Homo sapiens) (UniProt P11473); assay: qHTS assay to identify small molecule agonists of the vitamin D receptor (VDR) signaling pathway (AID 743222)
Vitamin D3 receptor (Homo sapiens), sequence (P11473 whole entry, looked up): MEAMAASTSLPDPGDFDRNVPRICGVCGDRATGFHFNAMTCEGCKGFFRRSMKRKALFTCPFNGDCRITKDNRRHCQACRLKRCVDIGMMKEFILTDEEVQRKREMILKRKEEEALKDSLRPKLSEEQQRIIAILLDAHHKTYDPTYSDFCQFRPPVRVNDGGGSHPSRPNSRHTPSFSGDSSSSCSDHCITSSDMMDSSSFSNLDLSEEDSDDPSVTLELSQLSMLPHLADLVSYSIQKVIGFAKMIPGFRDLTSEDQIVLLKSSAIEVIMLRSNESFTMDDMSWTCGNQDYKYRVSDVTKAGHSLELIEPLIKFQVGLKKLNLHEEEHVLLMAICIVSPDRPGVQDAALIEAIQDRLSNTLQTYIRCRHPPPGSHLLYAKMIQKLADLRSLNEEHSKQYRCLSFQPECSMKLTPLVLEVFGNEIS
Outline: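 Beta-lactamase reporter readout (LiveBLAzer B/G FRET, 2 h RT) in VDR-bla cells after 16 h compound treatment at 37C, 5% CO2; cells pre-incubated 4 h before pin transfer of DMSO solutions.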

[7] = biological target: Vitamin D3 receptor (Homo sapiens) (UniProt P11473); assay: qHTS assay to identify small molecule antagonists of the vitamin D receptor (VDR) signaling pathway (AID 743223; active = well fitted inhibition curve with a large enough effect in the signal ratio in the repeat runs, not every such curve was filed as active; the % refers to the signal ratio)
Outline: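 Quantitative HTS in VDR-bla reporter cells stimulated with 1alpha,25-dihydroxyvitamin D3, 3 nM final. Compound exposure 16 h, 37C, 5% CO2. Read-out: beta-lactamase FRET substrate fluorescence, 2 h RT.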

[8] = qHTS assay to identify small molecule agonists of the vitamin D receptor (VDR) signaling pathway - cell viability counter screen (AID 743224; active = well fitted curve in the direction sought with a large enough effect in the repeat runs; an effect the other way counts as inactive or inconclusive; note: series mostly up to about 63 µM; nearly all actives have a fitted effect of over 50% in size)
Outline: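 Cytotoxicity counter screen: VDR-bla cells, 16 h compound exposure at 37C, 5% CO2; CellTiter-Glo luminescence, 30 min RT, same wells as bla read.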

[9] = qHTS assay to identify small molecule antagonists of the vitamin D receptor (VDR) signaling pathway - cell viability counter screen (AID 743225; active = well fitted curve in the direction sought with a large enough effect in the repeat runs; an effect the other way counts as inactive or inconclusive; note: nearly all actives have a fitted effect of over 50% in size)
Outline: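 Same-well multiplex: following 16 h treatment of HEK 293T cells carrying a UAS-driven beta-lactamase reporter with compound and agonist (3 nM final), and a 2 h FRET substrate step, CellTiter-Glo was added and luminescence read after 30 min.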

[10] = qHTS assay to identify small molecule agonists of the NFkB signaling pathway - cell viability counter screen (AID 1159515); note: series mostly up to about 61 µM; nearly all actives have a fitted effect of over 55% in size
Outline: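 ME-180 NFkB-bla cells, 2,000/well; overnight attach; compound 5 hr, 37 C/5% CO2; LiveBLAzer substrate 1.5 hr RT; then CellTiter-Glo in same wells, 30 min RT, luminescence read.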

[11] = qHTS assay to identify small molecule agonists of the endoplasmic reticulum stress response signaling pathway (AID 1159516; active = well fitted activation curve with a large enough effect in the signal ratio in the repeat runs, not every such curve was filed as active; the % refers to the signal ratio)
Outline: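 HeLa ESRE-bla reporter line; cpd 5 h, 37 C/5% CO2; LiveBLAzer B/G FRET substrate 2 h RT; ex 405, em 460/530 nm.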

[12] = qHTS assay to identify small molecule agonists of the endoplasmic reticulum stress response signaling pathway - cell viability counter screen (AID 1159517);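 note: HeLa cells carrying an ER stress response element beta-lactamase reporter; series mostly up to about 61 µM; nearly all actives have a fitted effect of over 50% in size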
Outline: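 ESRE-bla HeLa cells (1,500/well) were plated overnight at 37 C and exposed to compounds for 5 hr. After the 2 hr beta-lactamase substrate read, CellTiter-Glo went into the same wells, and luminescence was read after 30 min at room temperature.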

[13] = qHTS assay to identify small molecule antagonists of the retinoid-related orphan receptor gamma (ROR-gamma) signaling pathway - cell viability counter screen (AID 1159520; active = well fitted curve in the direction sought with a large enough effect in the repeat runs; an effect the other way counts as inactive or inconclusive; note: nearly all actives have a fitted effect of over 50% in size)
Outline: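 Cytotoxicity was read from cellular ATP (CellTiter-Glo luminescence) after 16 hr at 37 C with 1 uM doxycycline induction. The inducer was added 2 hr after compound transfer to Tet-on ROR gamma CHO cells.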

[14] = biological target: Nuclear receptor ROR-gamma (Homo sapiens) (UniProt P51449); assay: qHTS assay to identify small molecule antagonists of the retinoid-related orphan receptor gamma (ROR-gamma) signaling pathway (AID 1159521; active = well fitted curve in the direction sought with a large enough effect in the repeat runs; an effect the other way counts as inactive or inconclusive; note: nearly all actives have a fitted effect of over 50% in size; note: potency is the fitted concentration of half-maximal effect)
Outline: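 Inducible-expression reporter assay: doxycycline (1 uM final) switched on RORγ in CHO cells bearing a ROR response element-luciferase construct, with test compounds present from 2 h beforehand. Decreased luminescence after 16 h defined antagonist activity.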

[15] = qHTS assay to identify small molecule agonists of the AP-1 signaling pathway - cell viability counter screen (AID 1159525); note: nearly all actives have a fitted effect of over 55% in size
Outline: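 Intracellular ATP by Cell Titer Glo luminescence (30 min, RT) in the same ME-180 AP-1-bla wells after the 5 h compound exposure at 37 °C. Normalised to tetra n-octyl ammonium bromide and DMSO controls.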

[16] = qHTS assay to identify small molecule agonists of the AP-1 signaling pathway (AID 1159526); note: potency is the fitted concentration of half-maximal effect
[17] = biological target: Retinoic acid receptor RXR-alpha (Homo sapiens) (UniProt P19793); assay: qHTS assay to identify small molecule agonists of the RXR signaling pathway (AID 1159527); note: nearly all actives have a fitted effect of over 35% in size; note: potency is the fitted concentration of half-maximal effect
Retinoic acid receptor RXR-alpha (Homo sapiens), sequence (P19793 whole entry, looked up): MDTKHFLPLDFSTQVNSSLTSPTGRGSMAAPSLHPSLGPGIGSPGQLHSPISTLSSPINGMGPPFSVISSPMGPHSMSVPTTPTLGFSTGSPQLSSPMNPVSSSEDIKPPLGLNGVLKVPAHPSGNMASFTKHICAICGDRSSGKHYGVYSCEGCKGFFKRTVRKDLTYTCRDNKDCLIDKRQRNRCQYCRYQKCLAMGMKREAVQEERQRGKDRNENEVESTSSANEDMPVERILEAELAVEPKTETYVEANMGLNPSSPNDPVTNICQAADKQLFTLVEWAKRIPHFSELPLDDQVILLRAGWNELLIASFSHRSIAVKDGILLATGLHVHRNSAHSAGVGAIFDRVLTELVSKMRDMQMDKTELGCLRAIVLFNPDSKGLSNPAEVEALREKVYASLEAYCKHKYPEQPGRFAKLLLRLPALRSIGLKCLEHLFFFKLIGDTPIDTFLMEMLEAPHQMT
Outline: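 Compounds in DMSO were added to RXR-alpha-UAS-bla HEK 293T cells kept in 2% charcoal-stripped serum, and incubated 16 hr at 37 C with 5% CO2. Reporter signal came from a 2 hr B/G FRET substrate step.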

[18] = biological target: Bile acid receptor (Homo sapiens) (UniProt Q96RI1); assay: qHTS assay to identify small molecule antagonists of the farnesoid-X-receptor (FXR) signaling pathway (AID 743217; active = well fitted inhibition curve with a large enough effect in the signal ratio in the repeat runs, not every such curve was filed as active; the % refers to the signal ratio)
Bile acid receptor (Homo sapiens), sequence (Q96RI1 whole entry, looked up): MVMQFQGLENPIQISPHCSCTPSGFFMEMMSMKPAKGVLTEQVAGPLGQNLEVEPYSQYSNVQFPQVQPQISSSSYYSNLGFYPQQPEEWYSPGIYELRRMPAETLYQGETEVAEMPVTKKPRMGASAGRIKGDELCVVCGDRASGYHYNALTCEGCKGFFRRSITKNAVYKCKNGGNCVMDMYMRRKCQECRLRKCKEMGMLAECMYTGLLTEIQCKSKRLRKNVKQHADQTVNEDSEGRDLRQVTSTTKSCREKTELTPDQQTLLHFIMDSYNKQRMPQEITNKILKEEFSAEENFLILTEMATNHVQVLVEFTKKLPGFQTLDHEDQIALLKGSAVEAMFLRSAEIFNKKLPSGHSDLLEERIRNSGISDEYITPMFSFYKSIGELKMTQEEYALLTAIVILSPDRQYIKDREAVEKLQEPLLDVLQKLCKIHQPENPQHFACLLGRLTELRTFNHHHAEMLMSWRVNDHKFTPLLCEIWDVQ
Outline: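 Read-out: beta-lactamase FRET fluorescence (LiveBLAzer B/G substrate, 2 h, room temperature) in GeneBLAzer FXR-UAS-bla HEK 293T cells. Compounds were co-dosed with 50 uM chenodeoxycholic acid (final) and incubated 16 h at 37 °C.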

[19] = biological target: Bile acid receptor (Homo sapiens) (UniProt Q96RI1); assay: qHTS assay to identify small molecule agonists of the farnesoid-X-receptor (FXR) signaling pathway (AID 743220; active = well fitted activation curve with a large enough effect in the signal ratio in the repeat runs, not every such curve was filed as active; the % refers to the signal ratio)
Outline: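 FXR-UAS-bla HEK 293T cells carrying a UAS-driven beta-lactamase reporter were plated for 5 h at 37C/5% CO2, then exposed to DMSO-dissolved Tox21 10K compounds for 16 h at 37C. A LiveBLAzer B/G FRET substrate was loaded for 2 h at room temperature before fluorescence reading.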

[20] = qHTS assay to identify small molecule antagonists of the farnesoid-X-receptor (FXR) signaling pathway - cell viability counter screen (AID 743221; active = well fitted cell-killing curve with a large enough effect in the repeat runs, not every such curve was filed as active; note: nearly all actives have a fitted effect of over 50% in size)
Outline: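 Cytotoxicity is taken from ATP luminescence (CellTiter-Glo, 30 min, room temperature) in FXR-bla HEK 293T cells previously incubated 16 h at 37 C with compound and chenodeoxycholic acid at 50 uM final.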

Measured: Potency

COC(=O)C(C)=O
not listed: [18] | [19] | [20]
inactive: all other assays above

Nc1ccc(C(=O)N2CC3CC(CN(Cc4ccccc4)C3)C2)cc1
not listed: [7] | [17]
inactive: all other assays above

OCCC1CCCCN1 (stereo unspecified)
not listed: [6] | [8] | [17] | [20]
inactive: all other assays above

CCN1CCC[C@H]1CNC(=O)c1c(OC)ccc(Br)c1OC
not listed: [7] | [17] | [20]
inactive: all other assays above

N=C(N=C(N)N)N1CCOCC1
not listed: [5] | [6] | [7] | [8] | [20]
inactive: all other assays above

O=C(Cl)c1ccc([N+](=O)[O-])cc1
not listed: [4] | [6] | [7] | [9] | [18] | [19]
inactive: all other assays above

COC(=O)CSc1cc(N=c2sc(=O)n3n2CCCC3)c(F)cc1Cl
not listed: [3] | [4] | [5] | [6] | [7]
inactive: all other assays above

CCOc1ccc2[nH]cc(C(=O)NCc3ccccc3)c(=O)c2n1
not listed: [5] | [7] | [17]
inactive: all other assays above

C1=Cc2ccccc2C1
not listed: [4] | [7] | [18] | [19]
inactive: all other assays above

CCN(CC)CCOC(=O)C1(c2ccccc2)CCCC1
not listed: [6] | [7] | [20]
inactive: all other assays above

CC(=O)OC/C=C/c1ccccc1
not listed: [5] | [6] | [9]
inactive: all other assays above

COCCO
not listed: [4] | [5] | [7] | [18] | [19]
inactive: all other assays above

O=CNc1ccccc1
not listed: [17]
inactive: all other assays above

CCOC(=O)C1=C(C)NC(C)=C(C(=O)OC)C1c1cccc([N+](=O)[O-])c1 (stereo unspecified)
not listed: [17] | [18] | [19]
inactive: all other assays above

CN(C)CCCNCCCN
not listed: [8] | [17]
inactive: all other assays above

CN1CCC(OC(c2ccccc2)c2ccccc2)CC1
not listed: [3] | [4] | [6] | [7] | [20]
inactive: all other assays above

CNCC[C@@H](Oc1ccccc1C)c1ccccc1
active: [16] 21.3 µM
not listed: [1] | [2] | [8] | [18] | [19]
inactive: all other assays above

FC(F)(F)C(F)(F)C(F)(F)C(F)(F)C(F)(F)C(F)(F)CCI
not listed: [17]
inactive: all other assays above

CN(C)C/C=C(/c1ccc(Br)cc1)c1cccnc1
not listed: [1] | [2] | [4] | [8] | [18] | [19]
inactive: all other assays above

CN(C)CC[C@@H](c1ccc(Br)cc1)c1ccccn1
not listed: [1] | [4] | [6] | [7] | [20]
inactive: all other assays above

CCCCCCCCC(CO)CCCCCC (stereo unspecified)
not listed: [2] | [4] | [8] | [20]
inactive: all other assays above

NCCCOCCOCCOCCCN
active: [14] 17.2 µM | [17] 43.6 µM
not listed: [2] | [4] | [7] | [8] | [18] | [19]
inactive: all other assays above

COCCCCCCCCOCCC[Si](C)(O[Si](C)(C)C)O[Si](C)(C)C
active: [3] 15.5 µM | [14] 17.2 µM
not listed: [1] | [4] | [5] | [8] | [9] | [19]
inactive: all other assays above

N[C@H]1C(O)O[C@H](CO)[C@H](O)[C@@H]1O (stereo partly specified)
not listed: [17] | [18] | [19]
inactive: all other assays above

CCCCOC(=O)/C=C\C(=O)OCCCC
not listed: [2] | [4] | [6] | [8] | [18]
inactive: all other assays above

Oc1ccc(Sc2ccc(O)cc2)cc1
not listed: [7] | [18]
inactive: all other assays above

O=c1[nH]cnc2ccccc12
not listed: [6] | [7]
inactive: all other assays above

CC(=O)c1c(C)c([N+](=O)[O-])c(C(C)(C)C)c([N+](=O)[O-])c1C
active: [17] 21.9 µM
not listed: [7] | [18]
inactive: all other assays above

CC[C@H](C)[C@H](N)C(=O)O
not listed: [2] | [4] | [18] | [19]
inactive: all other assays above

O=C(NN1CCCC1)NS(=O)(=O)c1ccc(Cl)cc1
inactive: all assays above

CCOC(=O)C1=NN(c2ccccc2)C(=O)C1
not listed: [1] | [4] | [7] | [20]
inactive: all other assays above

C=CC[N+]1([C@H]2C[C@H]3[C@@H]4CC[C@H]5C[C@H](OC(C)=O)[C@@H](N6CCCCC6)C[C@]5(C)[C@H]4CC[C@]3(C)[C@H]2OC(=O)CC)CCCCC1
not listed: [18] | [19]
inactive: all other assays above

C1CCC2OC2C1 (stereo unspecified)
not listed: [4] | [18] | [19]
inactive: all other assays above

C#CCOC(=O)[C@@H](C)Oc1ccc(Oc2ncc(Cl)cc2F)cc1
not listed: [8] | [20]
inactive: all other assays above
